Screens as filed in PubChem.
LmPK inhibitor = LmPK (Leishmania mexicana) enzyme inhibition | purified LmPK, Kinase-Glo ATP luminescence, 1 h | Potency, µM (top dose mostly 57.5 µM), actives largely listed as inhibitors | hit rate 0.37% among 290,000
Target sequence (Q27686 whole entry, looked up): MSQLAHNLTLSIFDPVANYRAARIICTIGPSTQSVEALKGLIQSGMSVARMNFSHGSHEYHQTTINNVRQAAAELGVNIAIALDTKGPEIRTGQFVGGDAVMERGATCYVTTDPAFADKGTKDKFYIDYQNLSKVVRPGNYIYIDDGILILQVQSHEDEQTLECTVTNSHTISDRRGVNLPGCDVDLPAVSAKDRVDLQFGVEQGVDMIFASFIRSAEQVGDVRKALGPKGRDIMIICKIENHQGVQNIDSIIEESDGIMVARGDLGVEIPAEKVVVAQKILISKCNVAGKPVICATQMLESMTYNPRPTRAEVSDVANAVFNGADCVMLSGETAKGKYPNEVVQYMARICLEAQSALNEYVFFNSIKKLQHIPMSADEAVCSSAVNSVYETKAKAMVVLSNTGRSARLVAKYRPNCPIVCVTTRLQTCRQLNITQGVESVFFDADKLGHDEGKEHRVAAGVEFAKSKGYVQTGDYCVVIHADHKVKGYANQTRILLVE
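Purified LmPK (0.1 nM) with 0.5 mM PEP and 0.1 mM ADP in imidazole buffer pH 7.2 with MgCl2/KCl, 1 h at room temperature. ATP formed was read by luciferase luminescence and normalized to no-enzyme and uninhibited controls.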
Cycloheximide cs = counter-screen for Shiga toxin inhibitors: cycloheximide protein synthesis inhibition; cell reporter, cycloheximide protein synthesis inhibition counterscreen; max response, %; hit rate 12% among 300,000; AID 2314; in the data active = max response mostly above about 13%, no sharp cut-off; inactive = mostly below about 14%; also: read at 38.3 µM for the half of the compounds with a filed dose
Pf growth 48h = inhibits P. falciparum growth in the first generation, 48 h | P. falciparum luciferase growth in erythrocytes, 48 h | Potency, µM (highest dose often 28.7 µM), most hits filed as inhibitors | hit rate 5.9% among 310,000
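Parasite viability was followed by luminescence of a genomically integrated firefly luciferase. Cultures held 0.1% parasitemia at 2% hematocrit (final), incubated under 5% CO2 at 37 C.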
Shiga toxin inh = blocks Shiga toxin action in Vero cells; hit rate 9.2% among 290,000; inhibition, % at 38.7 µM; Vero cells, Shiga toxin protein synthesis inhibition reporter; in the data active = inhibition mostly above about 28%, no sharp cut-off; inactive = mostly below about 43%
Pf growth 96h = P. falciparum growth inhibition at 96 hours; hit rate 6.9% among 320,000; AID 504834; Potency, µM (doses to about 28.7 µM), hits mostly inhibitors; P. falciparum luciferase reporter growth, 96 h
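Erythrocytes infected with luciferase-expressing P. falciparum were dispensed at 2% hematocrit and 0.05% parasitemia (final), then incubated with compounds 96 hours at 37 C in 5% CO2. Luminescence after detection reagent addition reported growth.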
Of the large screens only hits and unclear results are named; the others gave an inactive call. An excerpt weighted towards active compounds, which were near 22% of everything screened. Unless noted, calls follow the shape of the dose curve; as a rule, active = well fitted inhibition curve with a large enough effect; inconclusive = small, poorly fitted or top-dose-only effect, or another doubt; inactive = no such curve, though single readings can be large or run the other way.

COc1ccc2c(c1)CC/C2=N\OC(=O)c1ccccc1OC	Cycloheximide cs 37.8, Shiga toxin inh 90.4
O=C(CSc1ncccn1)Nc1ccc2c(c1)CCC2	Cycloheximide cs 36, Shiga toxin inh 129
CCOC(=O)c1oc2ccccc2c1COC(=O)C(C)NC(=O)c1ccco1 (centres undefined)	none (no result: LmPK inhibitor, Cycloheximide cs, Shiga toxin inh)
CN(C)/C=N/C(=S)Nc1ccc(F)cc1	Cycloheximide cs 25, Shiga toxin inh 38
O=C(CCCn1c(=O)[nH]c2ccsc2c1=O)Nc1ccc(F)cc1	none
COc1ccc(S(=O)(=O)Cc2ccc(C(=O)N3CCN(c4ccccn4)CC3)o2)cc1	none (no result: Pf growth 48h)
Cc1cc(NC(=O)C(C)SCC(=O)Nc2ccccc2C(C)(C)C)no1 (centres undefined)	Pf growth 48h 13µM, Pf growth 96h 15µM (no result: LmPK inhibitor, Cycloheximide cs, Shiga toxin inh)
O=C(CSc1ncnc2c1nnn2Cc1ccccc1)NC1CCCCC1	none
O=C(NNC(=O)c1ccc(-c2ccc([N+](=O)[O-])cc2)o1)c1ccncc1	none (no result: LmPK inhibitor, Cycloheximide cs, Shiga toxin inh)
CC(C)(CO)NC(=O)c1ccc2c(c1)C(=O)c1ccccc1-2	Cycloheximide cs 51, Shiga toxin inh 86 (no result: Pf growth 48h)
O=C(NCCO)c1nc(C(=O)c2ccccc2)c2ccccc2n1	none (no result: LmPK inhibitor, Cycloheximide cs, Shiga toxin inh)
CCCn1c(SCc2nc3ccccc3s2)n[nH]c1=O	Cycloheximide cs 53, Shiga toxin inh 90
CCCOC(=O)c1ccc(NC(=O)c2ccccc2OC)cc1	Cycloheximide cs 26, Shiga toxin inh 86
Cc1ccc2c(c1)C1CN(C)CCC1N2C(=O)CCCN1C(=O)c2cccc3cccc(c23)C1=O (centres undefined)	Pf growth 48h 1.9µM, Pf growth 96h 3.7µM
CCn1cc(C(=O)N[C@@H](CCSC)C(=O)NCCCOC)c(=O)c2cc3c(cc21)OCO3	Pf growth 48h inconclusive
O=C(c1ccc(CS(=O)(=O)c2ccc(Br)cc2)o1)N1CCN(c2ncccn2)CC1	Pf growth 96h 1.9µM (no result: Pf growth 48h)
COc1ccc(C2C(C(=O)O)c3ccccc3C(=O)N2Cc2ccco2)cc1 (centres undefined)	none
Cc1cc(C(F)(F)F)nc(SCCN2CCOCC2)c1C#N	none
O=C(NCc1ccccc1)Nc1cccn(Cc2ccccc2F)c1=O	Cycloheximide cs 20
O=C(O)c1cnc(-c2ccccc2)nc1-c1ccccc1	none
O=C(NC(NC(=S)N1CCOCC1)C(Cl)(Cl)Cl)c1cccc2ccccc12 (centres undefined)	Pf growth 48h 2.9µM
CC1(C)C(=O)Nc2ccccc2N1C(=O)COC(=O)COc1ccc(C#N)cc1	none
CCCCCC(=O)NC(NC(=S)N1CCOCC1)C(Cl)(Cl)Cl (centres undefined)	Pf growth 48h 8.3µM
O=C(CN1CCC(C(O)(c2ccccc2)c2ccccc2)CC1)Nc1ccccc1	Pf growth 48h 10µM, Pf growth 96h inconclusive
Oc1ccc(C2NCc3ccccc3-n3cccc32)cc1Cl (centres undefined)	Pf growth 48h 0.66µM
CCC(NS(=O)(=O)c1ccc(C)cc1)C(=O)N1CCOCCOCCOCCOCC1 (centres undefined)	none
CCCCC(=O)Nc1cnc(NC(=O)c2ccco2)cc1C	Cycloheximide cs 21, Shiga toxin inh 64
Cc1ccc(C2c3[nH]c4ccccc4c3C[C@H]3C(=O)N(c4ccccc4C(=O)N4CCC[C@@H]4C(=O)O)C(=O)N23)cc1 (some centres undefined)	Pf growth 48h inconclusive, Pf growth 96h inconclusive
CC/C(=N\NS(=O)(=O)c1ccc(C)cc1)c1ccco1	none (no result: Pf growth 48h)
O=S(=O)(NC1=NCCCCC1)c1ccccc1Cl	none
O=C(NCC(=O)N(c1cccc(F)c1)C(C(=O)NC1CCCC1)c1cccnc1)c1cccs1 (centres undefined)	none
CCN1CCN(CCNC(=O)CCCn2nc(C)c3c(C)n(-c4ccc(C)cc4)nc3c2=O)CC1	Pf growth 96h inconclusive
Cc1onc(-c2c(Cl)cccc2Cl)c1-c1nnc(-c2ccc(Cl)cc2)o1	Pf growth 48h inconclusive
CCCc1nn(C)c(C(=O)Nc2ccc(C)c(C)c2)c1Cl	Cycloheximide cs 32, Shiga toxin inh 92
CC1CCCCN1C(=O)CSc1nnc(-c2c[nH]c3ccccc23)o1 (centres undefined)	Cycloheximide cs 28, Pf growth 48h inconclusive
C/C(=N\NC(=O)Cn1c(C)nc2ccccc21)c1cccs1	Pf growth 96h inconclusive
Fc1cccc(Cl)c1CNCCCSc1ncccn1	Pf growth 96h 13µM
COc1ccc(Nc2nnc(SCC(=O)Nc3cc(C)on3)s2)cc1	none (no result: Pf growth 96h)
Cc1ccc(S(=O)(=O)Nc2nnc(C3CCCCC3)s2)cc1	none
O=C(NN=C(c1ccccc1)c1ccccc1)C(CCl)C1CCCCC1 (centres undefined)	Pf growth 96h inconclusive (no result: LmPK inhibitor, Cycloheximide cs, Shiga toxin inh)
O=C1C(Cl)=C(NCc2cccnc2)C(=O)c2ccccc21	Cycloheximide cs 22, Pf growth 48h 9.3µM, Shiga toxin inh 45, Pf growth 96h 8.3µM
COc1cccc(OC)c1CN1CCCC(C(=O)c2ccccc2SC)C1 (centres undefined)	Pf growth 48h inconclusive
CCOC(=O)N1CCC(NC(=O)c2cc(C(=O)NC3CCN(Cc4ccccc4)CC3)ccc2CO)CC1	Pf growth 96h 10µM
COC(=O)c1ccc(NC(=O)COc2ccc(S(=O)(=O)NC(C)(C)C)cc2)cc1	none
CC(=O)c1cccc(OC(=O)c2ccc3c(=O)n4c(nc3c2)CCC4)c1	Pf growth 96h inconclusive (no result: LmPK inhibitor, Cycloheximide cs, Shiga toxin inh)
CCC(=O)Nc1cc2nn(-c3ccc(OC)cc3)nc2cc1C	Cycloheximide cs 52, Shiga toxin inh 90 (no result: Pf growth 96h)
CC(C)N1CCC(=NNC(=O)c2ccc(Br)o2)CC1	Cycloheximide cs 42, Pf growth 48h inconclusive, Shiga toxin inh 37
NC(=O)C1(N2CCCCC2)CCN(CCCC(=O)c2ccc(F)cc2)CC1	Pf growth 96h inconclusive (no result: LmPK inhibitor)
N#Cc1c(C(F)(F)F)cc(-c2ccc(Cl)c(Cl)c2)nc1SCCN1CCOCC1	Pf growth 48h inconclusive, Pf growth 96h 2.3µM
O=P(c1ccccc1)(c1ccccc1)c1nc(-c2ccccc2)oc1N1CCOCC1	Pf growth 48h inconclusive, Pf growth 96h inconclusive
Cc1nc2ccccn2c1C(=O)Nc1ccc(Cl)cc1	Cycloheximide cs 24
O=C(NC(=S)Nc1cccc([N+](=O)[O-])c1)C1CCCCC1	none
CCc1ccc(-c2cc(C)no2)cc1S(=O)(=O)N1CCOc2ccc(C)cc21	Pf growth 48h 2.9µM, Pf growth 96h inconclusive
Cc1cc(C)c2cc(C(=O)Nc3ccc4c(c3)OCO4)[nH]c2c1	none
CC(C)NS(=O)(=O)c1ccc(CCC(=O)Nc2ccc3c(c2)OCCO3)cc1	Pf growth 48h 4.7µM, Pf growth 96h inconclusive
NC(=O)CCC1NC(=O)C(Cc2ccccc2)NC(=O)C(Cc2ccc(O)cc2)NC(=O)CCSSCC(C(=O)N2CCCC2C(=O)NC(CCCN=C(N)N)C(=O)NCC(N)=O)NC(=O)C(CC(N)=O)NC1=O (centres undefined)	none (no result: LmPK inhibitor, Cycloheximide cs, Shiga toxin inh)
COCCNS(=O)(=O)c1ccc(Cl)c(C(=O)NC2CCN(Cc3ccccc3)CC2)c1	none
CCOC(=O)C(NC(=O)CC)(N1CCc2ccccc2C1)C(F)(F)F (centres undefined)	none
O=C(NCc1ccco1)c1ccc(COc2cccc3ccccc23)cc1	Pf growth 48h 7.4µM, Pf growth 96h 7.4µM
